Data: the supplement of paper PMC4466140

Biological target: AgAbp1
Experiment: SPOT peptide array binding signal intensity (averaged, normalized) (arbitrary units (background-subtracted, floor 0; scale differs between SH3 domains)); higher = stronger binding of the SH3 domain to the peptide
Procedure, shortened: (§1)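 GST-SH3 fusions from four yeast species, purified on glutathione Sepharose, were incubated at 10 μg/ml overnight at 4°C on membranes of synthetic 15-mer peptides in which cysteines were replaced with serines. Binding signal is the normalized, background-subtracted spot intensity averaged over replicates, in domain-specific arbitrary units.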

Binder	SPOT peptide array binding signal intensity
NLDRSKISLPDFDDE	4.5

Biological target: AgBbc1
Experiment: as above
Procedure, shortened: as §1

Binder	SPOT peptide array binding signal intensity
NLDRSKISLPDFDDE	0.75

Biological target: AgBem1-D1
Experiment: as above
Procedure, shortened: as §1

Binder	SPOT peptide array binding signal intensity
NLDRSKISLPDFDDE	5.5

Biological target: AgBzz1-D1
Experiment: as above
Procedure, shortened: as §1

Binder	SPOT peptide array binding signal intensity
NLDRSKISLPDFDDE	26

Biological target: AgBzz1-D2
Experiment: as above
Procedure, shortened: as §1

Binder	SPOT peptide array binding signal intensity
NLDRSKISLPDFDDE	14

Biological target: AgCyk3
Experiment: as above
Procedure, shortened: as §1

Binder	SPOT peptide array binding signal intensity
NLDRSKISLPDFDDE	≤ 0

Biological target: AgFus1
Experiment: as above
Procedure, shortened: as §1

Binder	SPOT peptide array binding signal intensity
NLDRSKISLPDFDDE	42

Biological target: AgHof1
Experiment: as above
Procedure, shortened: as §1

Binder	SPOT peptide array binding signal intensity
NLDRSKISLPDFDDE	11.5

Biological target: AgHse1
Experiment: as above
Procedure, shortened: as §1

Binder	SPOT peptide array binding signal intensity
NLDRSKISLPDFDDE	716

Biological target: AgLsb1
Experiment: as above
Procedure, shortened: as §1

Binder	SPOT peptide array binding signal intensity
NLDRSKISLPDFDDE	≤ 0

Biological target: AgLsb4
Experiment: as above
Procedure, shortened: as §1

Binder	SPOT peptide array binding signal intensity
NLDRSKISLPDFDDE	18

Biological target: AgMyo5
Experiment: as above
Procedure, shortened: as §1

Binder	SPOT peptide array binding signal intensity
NLDRSKISLPDFDDE	≤ 0

Biological target: AgNbp2
Experiment: as above
Procedure, shortened: as §1

Binder	SPOT peptide array binding signal intensity
NLDRSKISLPDFDDE	4

Biological target: AgRvs167
Experiment: as above
Procedure, shortened: as §1

Binder	SPOT peptide array binding signal intensity
NLDRSKISLPDFDDE	7

Biological target: AgSho1
Experiment: as above
Procedure, shortened: as §1

Binder	SPOT peptide array binding signal intensity
NLDRSKISLPDFDDE	11.5

Biological target: AgSla1-D1-D2
Experiment: as above
Procedure, shortened: as §1

Binder	SPOT peptide array binding signal intensity
NLDRSKISLPDFDDE	≤ 0

Biological target: AgSla1-D3
Experiment: as above
Procedure, shortened: as §1

Binder	SPOT peptide array binding signal intensity
NLDRSKISLPDFDDE	≤ 0

Biological target: CaAbp1-D1
Experiment: as above
Procedure, shortened: as §1

Binder	SPOT peptide array binding signal intensity
NLDRSKISLPDFDDE	33.5

Biological target: CaAbp1-D2
Experiment: as above
Procedure, shortened: as §1

Binder	SPOT peptide array binding signal intensity
NLDRSKISLPDFDDE	26

Biological target: CaBbc1
Experiment: as above
Procedure, shortened: as §1

Binder	SPOT peptide array binding signal intensity
NLDRSKISLPDFDDE	8

Biological target: CaBem1-D1
Experiment: as above
Procedure, shortened: as §1

Binder	SPOT peptide array binding signal intensity
NLDRSKISLPDFDDE	4

Biological target: CaBzz1-D1
Experiment: as above
Procedure, shortened: as §1

Binder	SPOT peptide array binding signal intensity
NLDRSKISLPDFDDE	31

Biological target: CaBzz1-D2
Experiment: as above
Procedure, shortened: as §1

Binder	SPOT peptide array binding signal intensity
NLDRSKISLPDFDDE	2.5

Biological target: CaCyk3
Experiment: as above
Procedure, shortened: as §1

Binder	SPOT peptide array binding signal intensity
NLDRSKISLPDFDDE	≤ 0

Biological target: CaFus1
Experiment: as above
Procedure, shortened: as §1

Binder	SPOT peptide array binding signal intensity
NLDRSKISLPDFDDE	283

Biological target: CaHof1
Experiment: as above
Procedure, shortened: as §1

Binder	SPOT peptide array binding signal intensity
NLDRSKISLPDFDDE	1.5

Biological target: CaHse1
Experiment: as above
Procedure, shortened: as §1

Binder	SPOT peptide array binding signal intensity
NLDRSKISLPDFDDE	21

Biological target: CaLsb1
Experiment: as above
Procedure, shortened: as §1

Binder	SPOT peptide array binding signal intensity
NLDRSKISLPDFDDE	≤ 0

Biological target: CaLsb4
Experiment: as above
Procedure, shortened: as §1

Binder	SPOT peptide array binding signal intensity
NLDRSKISLPDFDDE	≤ 0

Biological target: CaMyo5
Experiment: as above
Procedure, shortened: as §1

Binder	SPOT peptide array binding signal intensity
NLDRSKISLPDFDDE	6.25

Biological target: CaNbp2
Experiment: as above
Procedure, shortened: as §1

Binder	SPOT peptide array binding signal intensity
NLDRSKISLPDFDDE	193

Biological target: CaRvs167
Experiment: as above
Procedure, shortened: as §1

Binder	SPOT peptide array binding signal intensity
NLDRSKISLPDFDDE	1.33

Biological target: CaRvs167-3
Experiment: as above
Procedure, shortened: as §1

Binder	SPOT peptide array binding signal intensity
NLDRSKISLPDFDDE	1.25

Biological target: CaSho1
Experiment: as above
Procedure, shortened: as §1

Binder	SPOT peptide array binding signal intensity
NLDRSKISLPDFDDE	74.5

Biological target: CaSla1-D1-D2
Experiment: as above
Procedure, shortened: as §1

Binder	SPOT peptide array binding signal intensity
NLDRSKISLPDFDDE	≤ 0

Biological target: CaSla1-D3
Experiment: as above
Procedure, shortened: as §1

Binder	SPOT peptide array binding signal intensity
NLDRSKISLPDFDDE	≤ 0

Biological target: ScAbp1
Experiment: as above
Procedure, shortened: as §1

Binder	SPOT peptide array binding signal intensity
NLDRSKISLPDFDDE	11

Biological target: ScBbc1
Experiment: as above
Procedure, shortened: as §1

Binder	SPOT peptide array binding signal intensity
NLDRSKISLPDFDDE	1.5

Biological target: ScBem1-D1
Experiment: as above
Procedure, shortened: as §1

Binder	SPOT peptide array binding signal intensity
NLDRSKISLPDFDDE	1

Biological target: ScBzz1-D1
Experiment: as above
Procedure, shortened: as §1

Binder	SPOT peptide array binding signal intensity
NLDRSKISLPDFDDE	39.5

Biological target: ScBzz1-D2
Experiment: as above
Procedure, shortened: as §1

Binder	SPOT peptide array binding signal intensity
NLDRSKISLPDFDDE	18

Biological target: ScCyk3
Experiment: as above
Procedure, shortened: as §1

Binder	SPOT peptide array binding signal intensity
NLDRSKISLPDFDDE	16

Biological target: ScFus1
Experiment: as above
Procedure, shortened: as §1

Binder	SPOT peptide array binding signal intensity
NLDRSKISLPDFDDE	34

Biological target: ScHof1
Experiment: as above
Procedure, shortened: as §1

Binder	SPOT peptide array binding signal intensity
NLDRSKISLPDFDDE	2

Biological target: ScHse1
Experiment: as above
Procedure, shortened: as §1

Binder	SPOT peptide array binding signal intensity
NLDRSKISLPDFDDE	1260

Biological target: ScLsb1
Experiment: as above
Procedure, shortened: as §1

Binder	SPOT peptide array binding signal intensity
NLDRSKISLPDFDDE	≤ 0

Biological target: ScLsb2
Experiment: as above
Procedure, shortened: as §1

Binder	SPOT peptide array binding signal intensity
NLDRSKISLPDFDDE	≤ 0

Biological target: ScLsb3
Experiment: as above
Procedure, shortened: as §1

Binder	SPOT peptide array binding signal intensity
NLDRSKISLPDFDDE	≤ 0

Biological target: ScLsb4
Experiment: as above
Procedure, shortened: as §1

Binder	SPOT peptide array binding signal intensity
NLDRSKISLPDFDDE	3

Biological target: ScMyo3
Experiment: as above
Procedure, shortened: as §1

Binder	SPOT peptide array binding signal intensity
NLDRSKISLPDFDDE	3.5

Biological target: ScMyo5
Experiment: as above
Procedure, shortened: as §1

Binder	SPOT peptide array binding signal intensity
NLDRSKISLPDFDDE	4

Biological target: ScNbp2
Experiment: as above
Procedure, shortened: as §1

Binder	SPOT peptide array binding signal intensity
NLDRSKISLPDFDDE	28

Biological target: ScPex13
Experiment: as above
Procedure, shortened: as §1

Binder	SPOT peptide array binding signal intensity
NLDRSKISLPDFDDE	≤ 0

Biological target: ScRvs167
Experiment: as above
Procedure, shortened: as §1

Binder	SPOT peptide array binding signal intensity
NLDRSKISLPDFDDE	0.167

Biological target: ScSho1
Experiment: as above
Procedure, shortened: as §1

Binder	SPOT peptide array binding signal intensity
NLDRSKISLPDFDDE	87.5

Biological target: ScSla1-D1-D2
Experiment: as above
Procedure, shortened: as §1

Binder	SPOT peptide array binding signal intensity
NLDRSKISLPDFDDE	≤ 0

Biological target: ScSla1-D3
Experiment: as above
Procedure, shortened: as §1

Binder	SPOT peptide array binding signal intensity
NLDRSKISLPDFDDE	1

Biological target: SpAbp1-D1
Experiment: as above
Procedure, shortened: as §1

Binder	SPOT peptide array binding signal intensity
NLDRSKISLPDFDDE	11

Biological target: SpBbc1
Experiment: as above
Procedure, shortened: as §1

Binder	SPOT peptide array binding signal intensity
NLDRSKISLPDFDDE	≤ 0

Biological target: SpBzz1-D1
Experiment: as above
Procedure, shortened: as §1

Binder	SPOT peptide array binding signal intensity
NLDRSKISLPDFDDE	14.5

Biological target: SpBzz1-D2
Experiment: as above
Procedure, shortened: as §1

Binder	SPOT peptide array binding signal intensity
NLDRSKISLPDFDDE	≤ 0

Biological target: SpCyk3
Experiment: as above
Procedure, shortened: as §1

Binder	SPOT peptide array binding signal intensity
NLDRSKISLPDFDDE	≤ 0

Biological target: SpHof1
Experiment: as above
Procedure, shortened: as §1

Binder	SPOT peptide array binding signal intensity
NLDRSKISLPDFDDE	11.5

Biological target: SpHof1-2
Experiment: as above
Procedure, shortened: as §1

Binder	SPOT peptide array binding signal intensity
NLDRSKISLPDFDDE	4

Biological target: SpHof1-3
Experiment: as above
Procedure, shortened: as §1

Binder	SPOT peptide array binding signal intensity
NLDRSKISLPDFDDE	70

Biological target: SpHse1
Experiment: as above
Procedure, shortened: as §1

Binder	SPOT peptide array binding signal intensity
NLDRSKISLPDFDDE	983

Biological target: SpLsb1
Experiment: as above
Procedure, shortened: as §1

Binder	SPOT peptide array binding signal intensity
NLDRSKISLPDFDDE	≤ 0

Biological target: SpLsb4
Experiment: as above
Procedure, shortened: as §1

Binder	SPOT peptide array binding signal intensity
NLDRSKISLPDFDDE	≤ 0

Biological target: SpMyo1
Experiment: as above
Procedure, shortened: as §1

Binder	SPOT peptide array binding signal intensity
NLDRSKISLPDFDDE	9

Biological target: SpNbp2
Experiment: as above
Procedure, shortened: as §1

Binder	SPOT peptide array binding signal intensity
NLDRSKISLPDFDDE	16

Biological target: SpPex13
Experiment: as above
Procedure, shortened: as §1

Binder	SPOT peptide array binding signal intensity
NLDRSKISLPDFDDE	≤ 0

Biological target: SpRvs167
Experiment: as above
Procedure, shortened: as §1

Binder	SPOT peptide array binding signal intensity
NLDRSKISLPDFDDE	0.5

Biological target: SpSla1-D1-D2
Experiment: as above
Procedure, shortened: as §1

Binder	SPOT peptide array binding signal intensity
NLDRSKISLPDFDDE	≤ 0

Biological target: SpSla1-D3
Experiment: as above
Procedure, shortened: as §1

Binder	SPOT peptide array binding signal intensity
NLDRSKISLPDFDDE	≤ 0
